From PubChem BioAssay come the findings set out here.

Assay [1] can be described thus: HepG2 liver cancer cell viability effects, profiling panel, resazurin fluorescence, 24 h, PK04 Diversity Set (AID 1172). As to conditions: higher = more signal. Background: The colour change of resazurin is a common sign of viable cells or microbes.
A short description of assay [2]: basal S. cerevisiae growth modulation, no modifier, primary screen, OD600, strain BY4716, 24 h, basal condition (AID 1173). As to conditions: OD600, 24 h, higher = more signal, called active from +8 up or from −8 down.
Assay [3] is described as follows: MM1S myeloma cell viability, profiling panel, resazurin fluorescence, basal, 24 h, PK04 Diversity Set (AID 1174).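 Note: MM1S multiple myeloma cell line.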 As to conditions: higher = more signal, called active from +8 up or from −8 down.
Assay [4] concerns the target Dihydroorotate dehydrogenase (quinone), mitochondrial (Plasmodium falciparum (isolate 3D7)) (UniProt Q08210). Description: PfDHODH enzyme inhibitors, primary screen, biochemical, C-terminal His tag, absorbance 600 nm (AID 1175).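 Note: recombinant parasite enzyme with a five histidine tag at its C terminus.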 As to conditions: DCIP absorbance 600 nm, higher = more signal, called active from +8 up or from −8 down.
Assay [5] can be described thus: P. aeruginosa biofilm formation inhibitors, primary screen, strain PAO1, LB-PBS medium, absorbance 600 nm (AID 1176). As to conditions: P. aeruginosa PAO1 growth/biofilm, A600, 12 h; higher = more signal.
A short description of assay [6]: S. cerevisiae RM11-1a growth modifiers, primary screen, strain RM11-1a, OD600, basal, 24 h (AID 1177).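 Note: cultures grown under basal conditions with no added stressor.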 As to conditions: OD600, 24 h, higher = more signal, called active from +8 up or from −8 down.
The nature of assay [7]: E. coli acrAB mutant growth effects, primary screen, E. coli filamentation inducers, strain DRC39, OD650, 24 h (AID 1178).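 Note: growth measured as culture turbidity by optical density at 650 nm.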 As to conditions: higher = more signal, called active from +8 up or from −8 down.
A short description of assay [8]: E. coli acrAB mutant growth effects, primary screen, E. coli filamentation inducers, strain DRC39, OD650, 48 h (AID 1179).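 Note: screen aims at cell division blockers that make cells filament.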 As to conditions: E. coli DRC39 delta-acrAB growth, higher = more signal, called active from +8 up or from −8 down.
A short description of assay [9]: RPMI8226 myeloma cell viability, profiling panel, resazurin fluorescence, basal, 24 h, PK04 Diversity Set (AID 1180).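 Note: RPMI8826 multiple myeloma cell line at 5000 cells per well.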 As to conditions: higher = more signal.
Assay [10] concerns the target E3 ubiquitin-protein ligase XIAP (Homo sapiens) (UniProt P98170). Description: XIAP binders, primary screen, biophysical, small-molecule microarray, fluorescence 635 nm (AID 1181).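 Note: score merges 667 nm emission and signal to noise over triplicate slides.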 As to conditions: small-molecule microarray binding, higher = more signal.
The test system of assay [11] is XIP peptide (Xip251-270) binding. Description: small-molecule binders of XIP peptide, primary screen, biochemical, small-molecule microarray, fluorescence 635/667 nm, 0.1 µg/mL protein (AID 1182). As to conditions: fluorescent protein binding, 635 nm, higher = more signal, called active from +8 up or from −8 down.
The next assay relates to XIP peptide (Xip251-270). Description: small-molecule binders of XIP peptide, primary screen, biochemical, small-molecule microarray, fluorescence 635/667 nm, 0.5 µg/mL protein (AID 1183). As to conditions: small-molecule microarray binding, fluorescence 635 nm; higher = more signal.
Assay [12] in a line: Plasmodium falciparum growth inhibition, primary screen, strain 3D7, DAPI fluorescence, 100 nL (AID 1184).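 Note: parasites grown inside human red blood cells in medium with human serum.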 As to conditions: P. falciparum 3D7 growth, 3 d, higher = more signal.
Assay [13] concerns the target Homeobox protein Hox-A13 (Mus musculus) (UniProt Q62424). Description: inhibitors of HoxA13-DNA binding, primary screen, biochemical, fluorescence polarization, labeled oligonucleotide (AID 1185). As to conditions: 15 min, higher = more signal, called active from +8 up or from −8 down. In general terms: Fluorescence polarisation rises when a labelled molecule tumbles more slowly, as on binding a larger partner.

Assay [14] in a line: inhibitors of hydroxyurea-induced Chk1 phosphorylation, primary screen, imaging, HeLa, phospho-Chk1 antibody, percent positive cells (AID 1186). As to conditions: hydroxyurea-induced phospho-Chk1 immunofluorescence imaging, higher = more signal.
Assay [15] in a line: inhibitors of hydroxyurea-induced Chk1 phosphorylation, primary screen, imaging, HeLa, phospho-Chk1 nuclear intensity (AID 1187). As to conditions: hydroxyurea-induced phospho-Chk1 immunofluorescence imaging, higher = more signal.

SMILES strings stand for the structures. The source made the active and inactive calls. Unless noted, the rule behind the calls is not given here.

Homeobox protein Hox-A13 (Mus musculus), sequence (Q62424 whole entry, looked up): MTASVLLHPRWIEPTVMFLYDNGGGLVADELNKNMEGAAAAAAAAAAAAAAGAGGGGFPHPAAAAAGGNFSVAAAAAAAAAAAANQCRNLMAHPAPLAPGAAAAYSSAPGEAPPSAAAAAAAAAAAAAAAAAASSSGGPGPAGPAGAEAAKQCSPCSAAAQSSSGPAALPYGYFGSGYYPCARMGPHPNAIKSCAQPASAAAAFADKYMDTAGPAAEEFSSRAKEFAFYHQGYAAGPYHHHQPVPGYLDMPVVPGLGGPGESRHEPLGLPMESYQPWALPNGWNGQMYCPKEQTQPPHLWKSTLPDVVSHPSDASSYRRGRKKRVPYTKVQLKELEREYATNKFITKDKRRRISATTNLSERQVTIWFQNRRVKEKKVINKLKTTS
Dihydroorotate dehydrogenase (quinone), mitochondrial (Plasmodium falciparum (isolate 3D7)), sequence (Q08210 whole entry, looked up): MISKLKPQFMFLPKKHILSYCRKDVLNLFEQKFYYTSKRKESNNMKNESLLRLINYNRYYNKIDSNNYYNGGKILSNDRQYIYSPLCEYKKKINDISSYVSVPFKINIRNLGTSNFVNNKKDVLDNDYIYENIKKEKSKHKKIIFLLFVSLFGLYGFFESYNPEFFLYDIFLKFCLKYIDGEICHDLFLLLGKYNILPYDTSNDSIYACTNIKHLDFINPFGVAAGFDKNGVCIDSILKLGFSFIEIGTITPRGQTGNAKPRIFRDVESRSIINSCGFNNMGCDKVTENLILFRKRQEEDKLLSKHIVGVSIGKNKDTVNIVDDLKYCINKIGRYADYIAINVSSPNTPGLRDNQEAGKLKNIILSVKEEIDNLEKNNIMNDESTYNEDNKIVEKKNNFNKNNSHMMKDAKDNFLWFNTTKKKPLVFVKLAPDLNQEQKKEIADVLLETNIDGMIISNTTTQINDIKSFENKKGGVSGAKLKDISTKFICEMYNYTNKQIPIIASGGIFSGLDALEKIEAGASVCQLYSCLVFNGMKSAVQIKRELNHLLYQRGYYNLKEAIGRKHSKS
E3 ubiquitin-protein ligase XIAP (Homo sapiens), sequence (P98170 whole entry, looked up): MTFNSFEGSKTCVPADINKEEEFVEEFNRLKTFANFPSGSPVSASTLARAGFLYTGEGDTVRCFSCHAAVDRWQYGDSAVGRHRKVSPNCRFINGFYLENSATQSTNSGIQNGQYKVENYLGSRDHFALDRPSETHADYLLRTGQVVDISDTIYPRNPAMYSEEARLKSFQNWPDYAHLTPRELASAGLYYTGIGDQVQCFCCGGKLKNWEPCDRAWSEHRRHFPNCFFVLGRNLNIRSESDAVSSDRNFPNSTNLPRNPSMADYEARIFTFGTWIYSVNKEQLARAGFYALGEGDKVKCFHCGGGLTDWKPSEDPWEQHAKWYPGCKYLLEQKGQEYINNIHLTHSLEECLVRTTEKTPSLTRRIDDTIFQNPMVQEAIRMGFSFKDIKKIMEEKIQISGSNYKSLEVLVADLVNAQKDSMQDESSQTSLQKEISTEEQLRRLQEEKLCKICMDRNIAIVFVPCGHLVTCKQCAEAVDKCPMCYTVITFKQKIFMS

`CCCCC(=O)N(Cc1ccccc1F)[C@@H]1CC(C(=O)NCCO)=C[C@H](Oc2c(I)cc(CO)cc2OC)[C@H]1O`: the z-score in [1] is -0.796; in assay [2], -2.51 (inactive); in [3], -0.137 (inactive); in assay [5], -0.447 (inactive); in assay [6], 1.65 (inactive); in assay [7] it was 0.754 (inactive). Moreover, the z-score was 0.266 (inactive) in assay [8]; -0.0533 in assay [9]; -1.66 in assay [12]; -7.53 (inactive) in assay [13]; 0.148 (inactive) in assay [14]; 0.545 (inactive) in assay [15]. Also, the composite z-score was -1.63 (inactive) in assay [4], 0.344 in assay [10], 0.466 (inactive) in assay [11] and 0.704 with XIP peptide (Xip251-270).

`CCCNC(=O)[C@@]1(C)c2ccccc2C(=O)N(Cc2ccc(OC(F)(F)F)cc2)[C@H]1c1ccc(CO)cc1`: the z-score was -0.0818 in assay [1]; -0.0169 (inactive) in [2]; -0.0521 (inactive) in assay [3]; 0.251 (inactive) in [5]; -0.277 (inactive) in assay [6]; 0.484 (inactive) in [7]. Also, the z-score in assay [8] is 1.28 (inactive); in [9], 0.325; in assay [12], -0.775; in assay [13], -3.32 (inactive); in assay [14] it was -0.374 (inactive); in assay [15], -0.473 (inactive). Also, the composite z-score was 0.263 (inactive) in assay [4], -0.0599 in assay [10], 0.689 (inactive) in [11] and 0.794 in the assay on XIP peptide (Xip251-270).

Take `COC(=O)c1nc2oc1CC[C@@H](CO)NC(=O)N(C)Cc1cn(nn1)C[C@H](Cc1ccccc1)NC2=O`: the z-score in assay [1] was 0.395; in [2] it was -7.59 (inactive); in [3] it was 0.456 (inactive); in [5], 0.113 (inactive); in [6], 0.219 (inactive); in [7] it was 0.0613 (inactive). The z-score is 0.72 (inactive) in [8]; 0.407 in assay [9]; 1.24 in [12]; -1.31 (inactive) in [13]; -0.0288 (inactive) in assay [14]; -0.455 (inactive) in [15]. Moreover, the composite z-score in [4] was -0.773 (inactive); in [10], -0.117; in assay [11], 0.827 (inactive); in the assay with XIP peptide (Xip251-270), 0.969.

On to `COCCOC(=O)N1C(=O)[C@@]2(c3cc(C#Cc4ccc(OC)cc4)ccc31)[C@H](c1ccc(OCCO)cc1)N1[C@H](c3ccccc3)[C@H](c3ccccc3)OC(=O)[C@H]1[C@@H]2C(=O)N1CCc2cc(OC)c(OC)cc2C1`, for which the z-score was 1.04 in [1]; 2.62 (inactive) in assay [2]; 1.02 (inactive) in assay [3]; 3.34 (inactive) in [5]; 3.55 (inactive) in [6]; -0.148 (inactive) in assay [7]. The z-score in assay [8] was 0.0574 (inactive); in assay [9] it was 0.928; in [12] it was -1.85; in assay [13] it was 3.38 (inactive); in [14] it was -0.329 (inactive); in assay [15], -0.456 (inactive). The composite z-score in [4] is -0.0321 (inactive); in assay [10] it was -0.0476; in assay [11], 0.179 (inactive); in the assay with XIP peptide (Xip251-270), 0.592.

`COc1ccc([Si](C)(C)[C@@H]2[C@@H](CCn3cc([C@H](O)c4ccccc4)nn3)O[C@]3(C(=O)N(C)c4ccccc43)[C@H]2C)cc1`: the z-score in [1] was -1.46; in assay [2] it was -0.397 (inactive); in assay [3], -2.34 (inactive); in [5] it was 0.119 (inactive); in assay [6], 1.04 (inactive); in assay [7] it was -0.834 (inactive). Further, the z-score is -1.33 (inactive) in [8]; -1.81 in assay [9]; -1.13 in assay [12]; -6.22 (inactive) in assay [13]; 0.131 (inactive) in assay [14]; -0.858 (inactive) in assay [15]. The composite z-score in assay [4] was 0.283 (inactive); in [10], -0.0272; in [11], -0.558 (inactive); with XIP peptide (Xip251-270), 0.679.

Turning to `C[N+](C)(C)CCCC[C@@H]1NC(=O)[C@H]2C[C@@H](C(=O)O)[C@@H](c3cccc(OCCO)c3)N2C1=O`, the z-score was 0.352 in [1]; -1.32 (inactive) in [2]; 0.644 (inactive) in assay [3]; 0.0751 (inactive) in assay [5]; -0.625 (inactive) in [6]; 0.406 (inactive) in assay [7]. The z-score was 0.871 (inactive) in [8]; 0.773 in assay [9]; -0.255 in assay [12]; -0.304 (inactive) in assay [13]; 0.336 (inactive) in assay [14]; 0.213 (inactive) in assay [15]. The composite z-score in assay [4] is 0.16 (inactive); in assay [10], 0.353; in [11], 3.68 (inactive); in the assay with XIP peptide (Xip251-270), 0.809.

Consider `NC(=O)NCC#Cc1ccc2c(c1)[C@]1(C(=O)N2)[C@H](c2ccccc2OCCO)N2[C@H](c3ccccc3)[C@H](c3ccccc3)OC(=O)[C@H]2[C@@H]1C(=O)N1CCCCCCC1`, for which the z-score in [1] was -0.0969; in [2] it was -0.0475 (inactive); in [3], 0.755 (inactive); in assay [5], 1.92 (inactive); in assay [6], 0.899 (inactive); in assay [7], -0.315 (inactive). Further, the z-score is -0.127 (inactive) in assay [8]; 0.966 in assay [9]; -2.04 in assay [12]; 3.45 (inactive) in assay [13]; 0.264 (inactive) in assay [14]; 0.69 (inactive) in assay [15]. Moreover, the composite z-score was 0.417 (inactive) in assay [4], 0.202 in assay [10], 0.909 (inactive) in [11] and 0.633 in the assay with XIP peptide (Xip251-270).

Consider `COC(=O)C(CC#Cc1ccc2c(c1)[C@]1(C(=O)N2)[C@H](C(=O)N2CCCCCCC2)[C@H]2C(=O)O[C@H](c3ccccc3)[C@H](c3ccccc3)N2[C@@H]1c1ccccc1OCCO)C(=O)OC`, for which the z-score in assay [1] is -0.198; in assay [2], 0.946 (inactive); in assay [3], -0.0924 (inactive); in assay [5], 1.22 (inactive); in assay [6], 0.0478 (inactive); in assay [7], -1.19 (inactive). The z-score in assay [8] is -0.513 (inactive); in [9] it was 0.218; in assay [12], -2.21; in assay [13], 1.03 (inactive); in assay [14], 0.0041 (inactive); in assay [15] it was 0.0484 (inactive). Further, the composite z-score in [4] is -4.91 (inactive); in assay [10], 2.41; in assay [11], 8 (inactive); with XIP peptide (Xip251-270), 1.04.

For the compound `C=C(CCCC)/C(=C/C[C@H](OC(C)=O)c1ccc(CO)o1)c1cc(C(=O)OC)ccc1OC`, the z-score in assay [1] was -0.577; in assay [2], -0.31 (inactive); in assay [3], -0.871 (inactive); in assay [5], 0.0842 (inactive); in assay [6], 0.0837 (inactive); in [7] it was -0.729 (inactive). Besides, the z-score in [8] is -0.776 (inactive); in [9] it was -0.641; in [12] it was -1.52; in assay [13] it was -4.44 (inactive); in assay [14], -0.92 (inactive); in assay [15], -0.469 (inactive). For the same compound, the composite z-score in [4] was -2.01 (inactive); in assay [10] it was -0.322; in assay [11], 0.485 (inactive); in the assay with XIP peptide (Xip251-270), 0.73.

For `C=CC[C@@]1(C(N)=O)N=C(c2ccc(OCCCO)cc2)O[C@@H]1c1ccccc1N=[N+]=[N-]`, the z-score in assay [1] is 0.895; in assay [2] it was -1.08 (inactive); in assay [3], 0.694 (inactive); in assay [5], 0.401 (inactive); in [6] it was 0.178 (inactive); in [7], 0.951 (inactive). Further, the z-score was -0.0342 (inactive) in [8]; 0.502 in assay [9]; -1.73 in assay [12]; -6.09 (inactive) in assay [13]; -0.0626 (inactive) in assay [14]; 0.0164 (inactive) in [15]. The composite z-score in assay [4] was 0.832 (inactive); in assay [10], 0.0896; in assay [11], 0.868 (inactive); in the assay on XIP peptide (Xip251-270), 0.231.
